# Cruzain inh noDet: cruzain (T. cruzi) inhibition without detergent; P25779; purified cruzain, Z-FR-AMC fluorescence, no detergent; Potency, µM, actives largely listed as inhibitors; 200,000 compounds, 2.3% hits; also: nearly all actives have a fitted effect of over 40% in size
# Target sequence (P25779 123-467 limits assumed): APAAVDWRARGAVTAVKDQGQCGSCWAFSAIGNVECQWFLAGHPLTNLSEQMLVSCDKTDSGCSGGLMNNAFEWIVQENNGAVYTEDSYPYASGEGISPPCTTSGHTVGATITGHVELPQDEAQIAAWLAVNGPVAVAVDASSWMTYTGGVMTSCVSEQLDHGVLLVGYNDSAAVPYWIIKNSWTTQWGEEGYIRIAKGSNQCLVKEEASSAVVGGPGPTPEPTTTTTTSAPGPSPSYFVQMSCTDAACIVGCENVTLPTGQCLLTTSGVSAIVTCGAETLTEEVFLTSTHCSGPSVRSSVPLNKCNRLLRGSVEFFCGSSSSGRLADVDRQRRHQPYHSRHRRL
#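 Purified cruzain at 1.5 nM, pre-incubated 15 min with compound at room temperature in 100 mM sodium acetate pH 5.5, 5 mM DTT, 0.00005% Triton X-100. Reaction started with 2 uM Z-FR-AMC; AMC fluorescence increase over 60 s gives rate.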
# Cruzain inh Det: blocks cruzain activity in presence of Triton detergent; AID 1478; 200,000 compounds, 0.43% hits; Potency, µM, most hits filed as inhibitors; purified cruzain, Z-FR-AMC fluorescence, 0.01% Triton; also: nearly all actives have a fitted effect of over 40% in size
#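 Detergent-containing run (0.01% Triton X-100) in acetate buffer pH 5.5 with 5 mM DTT: enzyme at 1.5 nM final, 15 min compound preincubation at room temperature, then 2 uM Z-FR-AMC substrate. Activity taken as 60 s fluorescence increase at 360/450 nm.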
# Numbers stand for hits; . = inactive; ? = inconclusive. Compounds with a hit are over-represented: about 2.5% of the library has one in this group of screens. Calls follow the shape of the dose curve; as a rule, active = well fitted curve in the direction sought with a large enough effect; inconclusive = small, poorly fitted or top-dose-only effect, or another doubt; inactive = no such curve, though single readings can be large; an effect the other way counts as inactive or inconclusive.
SMILES,Cruzain inh noDet,Cruzain inh Det
O=C(Nc1ccccc1)c1ccc(-c2ccc(Br)cc2)o1,.,.
COc1ccc(N/C(N)=N/c2nc(CSc3ccc(Cl)cc3)cc(=O)[nH]2)cc1,.,.
COc1cc([N+](=O)[O-])ccc1NC(=O)N1CCC2(CC1)Nc1ccccc1-n1cccc12,25µM,.
CC(C)c1cnc2c(c1SCC(=O)NC(C)(C)C)c(=O)n(C)c(=O)n2C,.,.
COc1ccc(NC(=O)C(NS(=O)(=O)c2cccc3nsnc23)C(C)C)cc1 (centres undefined),.,.
N#C/C(=C\c1ccc(-c2ccc(F)cc2)o1)C(=O)Nc1nc(-c2cccs2)cs1,6.3µM,.
CS(=O)(=O)Nc1cccc(-c2nc(Nc3ccncc3)c3ccccc3n2)c1,.,.
CC(=O)c1nn(-c2ccc(Br)cc2)cc1C(=O)c1ccccc1,?,.
CC(C)c1ccc2oc(-c3ccc(Cl)c(NC(=O)c4cccs4)c3)nc2c1,.,.
CCOC(=O)C1CCCN(c2cc(C)nc3c(-c4ccccc4OC)c(C)nn23)C1 (centres undefined),.,.
COc1ccc(-c2nc3nc(C)cc(Nc4ccc(C(C)=O)cc4)n3n2)cc1,.,.
CC(=O)c1nn(-c2cccc(Br)c2)cc1C(=O)c1ccc2ccccc2c1,10µM,.
COc1cc(OC)c(NC(=O)c2ccc3c(c2)N(Cc2ccc(C)cc2)CCS3)cc1Cl,7.9µM,.
COc1cccc(CNC(=O)N2CCc3c(sc4c3CCCC4)C2c2ccc(F)cc2)c1 (centres undefined),6.3µM,.
O=C(Nc1nc2c(F)cccc2s1)c1ccc2c(c1)OCCO2,.,.
COc1cc(/C=C/C(=O)OCC(=O)Nc2cc(C(F)(F)F)ccc2N2CCOCC2)ccc1O,.,.
Cc1ccc(C(=O)N2CCN(c3cccc(Cl)c3)CC2)cc1-n1c(C)nc2cccnc21,?,.
Cc1cccc(-n2ncc(C(=O)N3CCN(C4CCCCC4)CC3)c2C2CCN(C(=O)OC(C)(C)C)CC2)c1,.,.
Cc1ccc2[nH]c3c(=O)n(CCC4=CCCCC4)cnc3c2c1,.,.
CC(=O)OCN(C#N)c1nc(N(C)C)nc(N(C)C)n1,.,.
O=C1N=C(N2CCN(c3ccccc3)CC2)SC1Cc1ccccc1 (centres undefined),.,.
CCOc1ccc(-n2nc3ccc(NC(=O)COc4ccccc4C)cc3n2)cc1,.,.
Cc1cccc(C2=NN(c3ccccc3)[C@@H](C(=O)N3CCOC3=O)[C@@H]2c2ccc(Cl)cc2)c1,22µM,.
COc1ccc(N2CCN(c3oc(/C=C/c4cccc(OC)c4)nc3C#N)CC2)cc1,.,.
O=c1oc2c(CN3CCOCC3)c(O)ccc2c2ccccc12,.,.
SMILES,Cruzain inh noDet,Cruzain inh Det
COc1ccc(-c2nnc(SCC(=O)N3CCN(c4ccccc4)CC3)o2)cc1OC,.,.
CC1CC2(C)Oc3ccccc3C3OCC1(COC(=O)Nc1ccccc1)C(C)C32 (centres undefined),.,.
C=CCOc1cccc(/C=N/NC(=O)C(=O)NCc2ccco2)c1,?,.
COc1cccc(/C=C2/SC(=S)N(CC(=O)Nc3nnc(C)s3)C2=O)c1,.,.
COc1cc2c(cc1NC(=O)C(C)Sc1nc3ccccc3n1C)oc1ccccc12 (centres undefined),25µM,.
O=C(NCCc1nc2ccccc2n1Cc1c(F)cccc1Cl)c1ccco1,.,?
CCOC(=O)c1c(NC(=O)CN2C(=O)NC3(CCCCCC3)C2=O)sc(C)c1-c1ccc(C)cc1,?,.
O=C(CSc1nnc(-c2cccs2)o1)c1cccs1,.,.
Cc1nn(-c2ccccc2)c2c1N(CC(=O)N1CCN(c3ccc(F)cc3)CC1)C(=O)CS2,.,.
c1cc2c3c(c1)ccc1cccc(c13)C2,.,.
CCOc1cc(-c2ccc(N)c(OCC)c2)ccc1N,25µM,.
CC(=O)c1cc(-c2ccc(F)cc2)n(CC(=O)NCc2ccc(C)cc2)c1C,.,.
CCOC(=O)c1ccc2c(c1)N(Cc1ccc(F)cc1Cl)C(=O)c1ccccc1S2(=O)=O,10µM,.
CCOc1ccc2nc(NC(=S)NCc3ccccc3)sc2c1,25µM,.
Cc1cccc(N=C2NN=C(c3c(C)[nH]c4ccccc34)CS2)c1,?,.
CN(C)S(=O)(=O)c1cccc(-c2nn(-c3ccccc3)cc2/C=C2\SC(=S)NC2=O)c1,.,.
Cc1ccccc1NC(=O)c1ccc(N/N=C/c2ccccc2O)c([N+](=O)[O-])c1,10µM,.
O=C(Nc1cccc(-c2cn3ccccc3n2)c1)c1cc2ccccc2oc1=O,?,3.5µM
O=C(/C=C/c1ccccc1)Nc1nc(-c2cccs2)ns1,20µM,.
CC1(C)CC(=O)c2cc(-c3nc(-c4ccc(Br)cc4)cs3)c(=O)n(-c3ccccc3)c2C1,.,.
COc1ccc(-c2nc3ccc(NS(=O)(=O)c4ccc(Cl)cc4)cc3o2)cc1,.,.
COc1ccc(NC(=S)c2ccc(N(C)C)cc2)cc1,.,.
CCC(=O)Nc1cccc(-c2cn3c(C)csc3n2)c1,.,.
COC(=O)c1c(NC(=O)C2c3ccccc3Oc3ccccc32)sc(C)c1C,25µM,.
COc1ccc(NC(=O)Cn2c(=O)ccc3cc(S(=O)(=O)N4CCCC4)ccc32)cc1Cl,.,.
SMILES,Cruzain inh noDet,Cruzain inh Det
CCCOc1ccc(C(=O)Nc2cccc(NC(=O)c3ccc(Cl)cc3Cl)c2)cc1,?,.
O=c1c2ccccc2nc(SCc2ccccc2)n1Cc1ccco1,.,.
Cn1c(=O)n(C)c2cc(S(=O)(=O)N3CCOCC3)ccc21,.,.
CC(C)(C)C(=O)NCC(c1ccc2c(c1)OCO2)N1CCOCC1 (centres undefined),.,.
CCCCn1c(=O)[nH]c(=O)c2c1nc(CN1C(=O)c3ccccc3S1(=O)=O)n2CCC,25.1µM,.
COC(=O)c1c(NC(=S)Nc2ccccc2Cl)sc(C)c1C,13µM,.
CCC(C(=O)NC1CCCCC1)n1nc(C)c2sc3ccccc3c2c1=O (centres undefined),?,.
COc1cc(/C=N/Nc2snc(SC)c2C#N)ccc1O,.,.
CN(C)c1ccc(CNC(=O)c2ccccc2NC(=O)c2nsc3ccccc23)cc1,.,.
O=C1CCCN1CCCn1cnc2c([nH]c3ccc(F)cc32)c1=O,.,.
CCC(C)C(NC(=O)OC(C)(C)C)C(=O)NC(Cc1ccccc1)C(=O)OC (centres undefined),.,.
CCc1ccc(NCc2cc3cc4c(cc3n(CC(=O)Nc3ccc(F)cc3)c2=O)OCCO4)cc1,20µM,.
COc1ccc(NCc2cc3cc4c(cc3n(CC(=O)Nc3ccc(F)cc3)c2=O)OCCO4)cc1,20µM,.
Cc1cccc(NC(=O)C2CCCN(S(=O)(=O)c3c(C)[nH]c(=O)[nH]c3=O)C2)c1C (centres undefined),.,.
COc1ccc(Cl)cc1NC(=O)c1cnc(N2CCCCC2)c2ccccc12,.,.
CCCCOc1ccc(C(=O)NCc2nnnn2-c2ccc(C)c(C)c2)cc1,.,.
Cc1cccc(C2=NN(c3ccccc3)[C@@H](C(=O)N3CCOC3=O)[C@@H]2C)c1,.,.
Cc1cc(N2CCCCC2)nc2ccc(NC(=O)c3cccc(Cl)c3)cc12,.,.
Cc1ccc(S(=O)(=O)NNC(=S)NC(=O)c2ccc([N+](=O)[O-])cc2)cc1,4µM,?
